Compound activity from PubChem BioAssay.
The list is a sample of the results.
aSyn UTR act = Activators via SNCA 5'UTR binding, MLPCN; alpha-synuclein 5'UTR reporter, activators screen; activity score, % (tested at 7.5 µM), hits read low; hit rate 7.1% among 300,000; AID 1814, 2009; in the data active = activity score below about -60%
* marks the source's active call; other numbers are inactive results.

SMILES	aSyn UTR act
O=C(Nc1ccc(N2CCN(Cc3ccccc3F)CC2)cc1)c1ccc([N+](=O)[O-])o1	104.7
Oc1ccc(Cl)cc1-c1cc(-c2ccccc2Cl)[nH]n1	-158.3*
COc1ccc(C2=CC(c3ccc(F)cc3)n3nnnc3N2)cc1 (centres undefined)	-130.2*
CCc1ccc(Nc2cnn(-c3nc4ccccc4s3)c(=O)c2Cl)cc1	-80.5*
O=C(CC1SC(N2CCCC2)=NC1=O)Nc1ccc(C(=O)Nc2ncccc2O)cc1 (centres undefined)	-266.3*
NS(=O)(=O)c1cc(C(=O)Nc2ccc3c(c2)CCC3)ccc1Cl	-153.3*
CC(C)(C)c1ccc(CSc2nc(N)cc(=O)[nH]2)cc1	-79.3*
Cc1c(/C=N/Nc2ccc(C(=O)O)cc2)c2ccccc2n1C	-118.8*
Cc1ccc(N2C(=O)/C(=C/c3ccco3)SC2=S)cc1	-93.9*
COc1ccc(N(Cc2cc3ccccc3[nH]c2=O)S(=O)(=O)c2ccc(OC)cc2)cc1	-64.1*
CCOc1ccc(NC(=O)c2cnc3scc(C)n3c2=O)cc1	-104.4*
COc1ccc(/C=C/C(=O)Nc2cccnc2Cl)cc1	-224.2*
CC(C)(C)C(=O)Nc1nc2ccc(S(C)(=O)=O)cc2s1	-112.1*
O=C(Nc1ccc(Br)cc1)c1ccccc1Br	-199.6*
Cc1ccc(NC(=S)N=Nc2c(O)n(C)c3ccc(S(=O)(=O)N4CCOCC4)cc23)cc1C	76.9
Fc1cccc(/C=N/Nc2nccnc2Cl)c1	-105.7*
CCC(=O)c1ccc(N2CCC(C)CC2)c(F)c1	-99.2*
Fc1ccc(-c2csc(Nc3ccccn3)n2)cc1	-77.0*
O=C(NC(=S)NC1CCCCC1)c1ccc(F)cc1	-162.3*
COc1ccc(NC(=O)Nc2cccc(C)n2)cc1	-201.2*
N=C1/C(=C/c2ccc(OCc3ccccc3F)cc2)C(=O)N=C2SC(CC(=O)N3CCOCC3)=NN12	-92.9*
O=C(Cc1ccccc1)Nc1nc(-c2cccs2)cs1	-136.1*
Cc1cc(Cl)cc2sc(NC(=O)c3ccco3)nc12	-122.7*
CSc1nc2ccc(NC(=O)NC(=O)c3c(F)cccc3F)cc2s1	-124.7*
c1ccc2cc(OCc3nc4ccccc4[nH]3)ccc2c1	-166.5*
SMILES	aSyn UTR act
COc1ccc(-c2noc(CCCC(=O)NC3CCCC3)n2)cc1	62.4
Cc1ccc(C(=O)N2CCc3ccccc32)cc1	-112.1*
Clc1ccccc1CSc1nc2ccncc2[nH]1	-78.9*
CCc1cc(C=NC2CCCCC2)c(O)s1	-174.5*
Cc1ccc(C(=O)NCCC(=O)N2CCOCC2)cc1	-101.5*
Cn1nnnc1SCC(=O)Nc1ccc2c(c1)OCO2	-98.8*
O=C(O)c1ccc(-c2noc(-c3ccccc3Cl)n2)cc1	-97.4*
COc1ccc(NC(=O)COc2ccccc2)c(OC)c1	-114.7*
Cc1ccc(NC(=S)NC(=O)C2CCC2)cc1C	-95.4*
C/C(=N\Nc1nc2ccccc2[nH]1)c1ccc(Cl)s1	-104.3*
CCc1ccccc1NC(=S)N1N=CCC1c1ccccc1 (centres undefined)	-71.0*
CCS(=O)(=O)Nc1cccc(C2=NN(C(=O)c3ccco3)C(c3ccco3)C2)c1 (centres undefined)	-73.4*
Oc1ccc(CN2CCC(Cc3ccccc3)CC2)c2cccnc12	105.0
CC(C)(C)N1C(=O)c2ccc(C(=O)Nc3nccs3)cc2C1=O	-156.2*
Clc1ccc(C2=Nc3cc(Cl)ccc3OC2)cc1	-205.7*
COC(=O)C1CC23C=CCN4CCC5(c6ccccc6NC15C2C)C43 (centres undefined)	93.8
COc1ccc(NC(=O)Nc2ccccc2F)cc1	-134.0*
CCCCCCC(=O)Nc1ccc(Br)cn1	-62.2*
CCCc1ccc(C(=O)/C=C/N(C)C)cc1	-126.2*
O=C1CN(c2ccccc2)C(=S)N1C(=O)c1ccc(Br)cc1	-149.9*
FC(F)(F)c1ccc(N/N=C/c2cccnc2)nc1	-115.2*
C/C(N)=C(/C#N)C(=O)CSc1nc2ccccc2[nH]1	-114.8*
O=[N+]([O-])c1ccc(-c2cn3c(n2)CCC3)cc1	-128.5*
CC(=O)c1ccc(/C=C/c2nc3ccccc3n2C)o1	-90.6*
Cc1cc(C)c(NC(=O)Nc2ccc3c(c2)OCO3)c(C)c1	-70.7*
SMILES	aSyn UTR act
N/C(=N\OC(=O)CCCc1ccccc1)c1ccccn1	-68.6*
COC(=O)c1ccc(COC(=O)c2cccnc2Cl)cc1	-68.3*
COc1cccc(C2N=C(c3ccccc3C)NO2)c1OC (centres undefined)	-80.2*
CCc1cccc(NC(=S)N2CCC(c3ccccc3)C2)c1 (centres undefined)	-88.4*
Cc1ccccc1-c1ccc(C(=O)Nc2cccc(F)c2)o1	-128.4*
COc1ccc(-c2nc3c(n2O)CCc2c-3no[n+]2[O-])cc1	-131.5*
CC(=O)N(c1ccccc1)c1nnc(-c2cnc(C)cn2)s1	-82.5*
FC(F)Sc1ccc(NC(=S)NC2CCCCC2)cc1	-109.3*
COc1ccc(CC(=O)Nc2cccc(-c3nnc(-c4cccc(C)c4)o3)c2)cc1OC	-187.4*
O=S(=O)(c1ccc(N2CCCC2)cc1)C(F)(F)F	-149.4*
C/C(=N\NC(=O)c1ccoc1C)c1ccc(Br)s1	-64.9*
O=C(Nc1ccc(Cl)c(Cl)c1)OCc1cncs1	-96.8*
